An excerpt weighted towards active compounds, which were near 19% of everything screened.
HepG2 viability: HepG2 cytotoxicity, counter-screen for TGF-b inhibitors | HepG2 CAGA-GFP viability, ATP luminescence, 18 h | Potency, µM (highest dose often 46.1 µM), for the others: top-dose activity change, negative = cytotoxicity, actives largely listed as cytotoxic | 410,000 tested, 0.76% active | AID 588856; note: potency is the fitted concentration of half-maximal effect
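CellTiter-Glo luminescence gave cytotoxicity after 18 hours at 37 degrees C. The cells were HepG2 CAGA-GFP in 1% FBS DMEM, stimulated with 500 pg/mL TGF-beta after compound addition. %Activity was normalised to no-cell wells (complete cell-killing) and DMSO (no toxicity), and curves were fitted and classified.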
IL1B secr inh: inflammasome signaling inhibition, IL-1 beta readout; activity change, % at 57.5 µM; 360,000 tested, 4.7% active; THP-1 LPS/ATP IL-1B secretion, AlphaLISA, 16 h; hits give low values; in the data active = activity change below about -50%; inconclusive = mostly about -30% to -49%; note: % is set by controls: 0 for no effect and ±100 for the full control effect
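THP-1 cells pretreated 1 hr with compounds (up to 57.5 uM final), then stimulated with LPS (250 ng/mL final) plus ATP (1.25 mM final); secreted IL-1B measured by AlphaLISA after 16 hr, decreased signal indicating inhibition.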
TDP1 cell CPT: growth inhibition of DT40 Tdp1-/-;hTDP1 cells with camptothecin (screen for TDP1 inhibitors); chicken DT40 Tdp1-/-;hTDP1 cells + 20 nM CPT, ATP luminescence, 48 h; AID 686979; 420,000 tested, 12% active; Potency, µM (highest dose often 46.2 µM), for the others: at the highest dose activity change, negative = growth inhibition, hits mostly inhibitors; note: potency is the fitted concentration of half-maximal effect; % is set by controls: 0 for no effect and ±100 for the full control effect; nearly all actives have a fitted effect of over 55% in size
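Chicken DT40 Tdp1-/- cells stably complemented with human TDP1 were seeded at 400 cells/well in medium containing 20 nM camptothecin, exposed to pin-transferred compounds, and grown at 37 °C for at least 48 hr. Viability was read as ATP luminescence.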
DT40 TDP1 no CPT: qHTS for Inhibitors of human tyrosyl-DNA phosphodiesterase 1 (TDP1): qHTS in cells in absence of CPT. DT40 Tdp1-/- hTDP1 cells, no CPT, ATP luminescence, 48 h. 420,000 tested, 15% active. AID 686978, 2013. Potency, µM (top dose mostly 46.2 µM), for the others: at the top dose activity change, negative = growth inhibition, hits mostly inhibitors; note: potency is the fitted concentration of half-maximal effect; % is set by controls: 0 for no effect and ±100 for the full control effect; nearly all actives have a fitted effect of over 55% in size
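Growth kinetics read by CellTiter-Glo luminescence after ≥48 hr at 37 °C. Cells: DT40 Tdp1-/- stably carrying human TDP1, 400 per well, compound exposure in the absence of CPT (DMSO vehicle).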
TDP1 block: blocks human tyrosyl-DNA phosphodiesterase 1. recombinant TDP1, AlphaScreen DNA substrate cleavage. 350,000 tested, 0.28% active. Potency, µM (series often up to 130 µM), for the others: at the top dose activity change, negative = inhibition, usual class: inhibitors. Q9NUW8; note: potency is the fitted concentration of half-maximal effect; % is set by controls: 0 for no effect and ±100 for the full control effect; nearly all actives have a fitted effect of over 40% in size
Target sequence (Q9NUW8 whole entry, looked up): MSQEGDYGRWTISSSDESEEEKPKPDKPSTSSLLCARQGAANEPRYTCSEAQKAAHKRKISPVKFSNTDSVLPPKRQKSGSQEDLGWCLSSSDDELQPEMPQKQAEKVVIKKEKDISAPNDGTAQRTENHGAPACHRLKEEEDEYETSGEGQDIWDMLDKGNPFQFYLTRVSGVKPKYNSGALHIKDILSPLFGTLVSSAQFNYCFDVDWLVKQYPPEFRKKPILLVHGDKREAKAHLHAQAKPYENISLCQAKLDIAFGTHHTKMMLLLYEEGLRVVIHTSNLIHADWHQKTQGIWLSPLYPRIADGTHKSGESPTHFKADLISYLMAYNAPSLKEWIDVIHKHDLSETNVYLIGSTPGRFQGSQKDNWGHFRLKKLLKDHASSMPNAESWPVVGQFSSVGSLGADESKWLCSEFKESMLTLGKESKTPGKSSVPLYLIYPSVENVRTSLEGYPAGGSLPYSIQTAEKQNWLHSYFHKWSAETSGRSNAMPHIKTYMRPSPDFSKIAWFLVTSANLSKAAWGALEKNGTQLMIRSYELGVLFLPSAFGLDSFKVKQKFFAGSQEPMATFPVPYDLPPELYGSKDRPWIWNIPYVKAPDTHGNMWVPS
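Enzyme-compound mixtures sat 15 min at room temperature, followed by a 5 min reaction with 15 nM final substrate and 10 min with AlphaScreen beads. Recombinant human Tdp1 was used at 1 nM final.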
TGFb SMAD3 inh: inhibitors of TGF-b signaling | HepG2 CAGA-GFP TGF-b/SMAD3 reporter, GFP fluorescence, 18 h; TGF-beta stimulated, 500 pg/mL final | Potency, µM (top dose mostly 46.1 µM), inactives show top-dose activity, negative = inhibition, actives largely listed as inhibitors | 410,000 tested, 1.2% active; note: potency is the fitted concentration of half-maximal effect; % is set by controls: 0 for no effect and ±100 for the full control effect; nearly all actives have a fitted effect of over 65% in size
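First, reporter cells (HEPG2 CAGA-GFP) rested 2 h at 37 degrees C. Next, compounds were pinned in and TGF-beta added to 500 pg/mL final. After 18 h, GFP was imaged per cell and summed per well.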
Active calls of the source: *; ? = inconclusive; · = no result shown. Unless noted, calls come from the whole dose curve; as a rule, active = well fitted curve in the direction sought with a large enough effect; inconclusive = small, poorly fitted or top-dose-only effect, or another doubt; inactive = no such curve, though single readings can be large; an effect the other way counts as inactive or inconclusive.

SMILES | HepG2 viability | IL1B secr inh | TDP1 cell CPT | DT40 TDP1 no CPT | TDP1 block | TGFb SMAD3 inh
O=C(Cc1ccc2c(c1)OCO2)NN=Cc1ccc([N+](=O)[O-])o1 | -102% | -61* | ? | 12µM* | 0% | 10µM*
CC(C)C1N(c2ccccc2)C(N)=C(C#N)C1(C#N)C#N (configuration not stated) | -13% | -14 | ? | 23µM* | -1% | -1%
Cc1ccc(-c2ccccc2NC(=O)CS(=O)CC(=O)Nc2ccc(C)c(Cl)c2)o1 (configuration not stated) | -13% | -77* | ? | ? | · | 3%
Cc1cc(Cl)ccc1C(O)c1ncc(-c2ccccc2Cl)[nH]1 (configuration not stated) | -26% | -5 | 21µM* | ? | · | ?
CCc1ccc(NC(=O)Nc2cccs2)cc1 | -31% | -19 | 21µM* | 15µM* | 6% | -34%
Cc1ccc(Nc2cc(C)nc(NCc3ccccc3)n2)cc1 | -111% | -229* | 2.6µM* | 2.6µM* | 3% | ?
Nc1nc(-c2ccccc2)cn1N | 1% | 31 | ? | ? | 7% | -8%
Cc1cccc(OCCOCCn2c(-c3ccc(Cl)cc3)nc3ccccc3c2=O)c1C | -22% | · | -26% | ? | · | 1%
Cc1ccc(-n2nc(CO)c(C(=O)NCCCc3ccccc3)n2)cc1 | -22% | · | ? | 23µM* | 7% | -3%
CC(=O)OC[C@H]1O[C@@H](Sc2cccc3cccnc23)[C@H](OC(C)=O)[C@@H](OC(C)=O)[C@H]1OC(C)=O | -37% | 0 | 18µM* | -86% | 5% | ?
O=C(NC(=S)Nc1ccc(CN2CCOCC2)cc1)c1ccc(-c2cccc(Cl)c2)o1 | -13% | ? | 16µM* | 7.3µM* | · | ?
O=c1ccc2ccccc2c2ccccc12 | -61% | -115* | 2.9µM* | 2.6µM* | · | 13µM*
O=C(O)CCN1C(=O)/C(=C2\C(=O)N(Cc3ccc(F)cc3)c3ccccc32)SC1=S | 6% | 9 | 16µM* | 15µM* | -9% | 0%
CS(=O)(=O)c1ccc(C(=O)NNC(=O)c2cc(-c3ccccc3)n[nH]2)cc1 | -2% | 1 | -3% | -2% | 3% | -21%
CN(CC(=O)Nc1ccccc1Cl)C(=O)COC(=O)Cc1c(F)cccc1Cl | -14% | -23 | -2% | 12% | 0% | -9%
COC(=O)CCC(=O)OC1(C)C(=O)C=C2C=C(CCCNC(=O)OC(C)(C)C)OC=C2C1=O (configuration not stated) | · | · | · | · | 4% | ·
COc1ccc(NC(=O)CSCc2cnn(-c3ccccc3)c2-n2cccc2)cc1 | -23% | · | ? | 16µM* | 0% | -8%
O=C(NCCCc1ccccc1)c1ccc(-n2cncn2)c([N+](=O)[O-])c1 | 0% | 11 | ? | ? | 6% | 2%
O=C(CNC(=O)c1ccccc1F)OCn1nnc2ccccc2c1=O | 1% | 0 | -4% | -4% | 0% | 4%
CSc1ccc(CCNC(=O)c2cc(C)nn2-c2ccccc2)cc1 | 9% | 3 | -29% | ? | 4% | 17%
CCOC(=O)c1c(C)[nH]c(C)c1C(=O)CSc1nc2ccccc2n1CC | -11% | -25 | ? | ? | 11% | 2%
Cc1ccc(Oc2ccc(/C=N/O)cn2)cc1 | -5% | -12 | 23µM* | 16µM* | 1% | 13%
Cc1ccc(CNC(=O)c2ccc(N3CCC4(CC3)CC(c3ccccc3)=NO4)c(NC(=O)c3ccco3)c2)cc1 | -13% | -24 | ? | ? | · | -20%
CC(=O)c1ccc(S(=O)(=O)N2CCN(CC(=O)NC(=O)NC3CCCCC3)CC2)cc1 | 2% | -9 | -24% | ? | 3% | -5%
Cn1cnc(S(=O)(=O)N2CCC(C(=O)Nc3ccc(Cl)c(C(F)(F)F)c3)CC2)c1 | -5% | · | 16µM* | 13µM* | 1% | 1%
SMILES | HepG2 viability | IL1B secr inh | TDP1 cell CPT | DT40 TDP1 no CPT | TDP1 block | TGFb SMAD3 inh
CC1CCC(C(=O)NC(C(=O)OCC(=O)c2ccccc2)C(C)C)CC1 (configuration not stated) | -24% | · | 18µM* | 18µM* | · | 0%
N#C/C(=C/c1ccc(Br)s1)C(=O)NCCc1c[nH]c2ccccc12 | 0% | ? | 23µM* | 21µM* | 8% | ?
O=C(NCc1ccc(F)cc1)c1c2c(nc3ccccc13)CCC2 | 1% | 12 | ? | ? | -8% | 0%
O=C(NCc1ccccc1Cl)c1ccc2c(c1)SC1=NS(=O)(=O)CCN12 | 9% | ? | ? | ? | 6% | 3%
COc1ccc(-c2ccc(CN3C(CC(C)C)C(=O)N(Cc4cn(CCC5OCCCO5)nn4)CCS3(=O)=O)cc2)cc1OC (configuration not stated) | -37% | 1 | 13µM* | ? | · | -15%
CCOC(=O)N1CCc2c(sc(NCc3cccs3)c2C(=O)Nc2cc(Cl)ccc2OC)C1 | -9% | · | ? | ? | 10% | ?
Oc1ccccc1-c1nc(NCc2ccccc2)c2ccccc2n1 | -6% | -10 | 7% | ? | · | -9%
COc1cc(SSc2cc(OC)cc([N+](=O)[O-])c2N)c(N)c([N+](=O)[O-])c1 | -58% | -77* | 4.6µM* | 4.1µM* | · | ?
NC(C(=O)O)(c1ccc(P(=O)(O)O)cc1)C1CC1 (configuration not stated) | · | · | · | · | 2% | ·
CC1(C)Cc2ccccc2C(NN=C2CCCC2)=N1 | -31% | 0 | 10% | -29% | 0% | 3%
CC(C)c1ccc(-n2c(-c3ccccc3)c[n+]3c2CCc2ccccc2-3)cc1 | -22% | -114* | 0.0073µM* | 0.033µM* | -1% | ?
Cc1ccc(N2C(=O)N(CC(=O)Nc3cccc(Cl)c3)C(=O)C2C)cc1 (configuration not stated) | -24% | -61* | ? | ? | -10% | -5%
Cc1cccc(OCc2nnc(SCC(=O)NCCc3ccccc3)o2)c1 | 0% | 13 | -1% | -8% | -1% | 0%

Compound activity deposited in PubChem by National Center for Advancing Translational Sciences (NCATS).
